This passage reports inhibition results from PubChem BioAssay AID602250 (The Scripps Research Institute Molecular Screening Center, 2012).

About 2,200 (0.61%) of roughly 360,000 compounds were called active.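 How the source made its calls: active means inhibition above a per-plate cutoff, the plate's mean sample inhibition plus 3 SD (cut at about 24% in these data); inactive means the rest.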 What follows is part of a selection rich in actives, with near analogues and random picks from the rest.

For orientation: inhibition means the drop in the measured response relative to a control, in per cent.

The nature of this test: nonselective inhibitors of ATP calcium response in CHO-K1, primary screen, counter-screen for M1 antagonist project, cell-based, Fluo-8 calcium fluorescence, full deck, 1536-well (AID 602250).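 Further: 0% = DMSO plus EC80 ATP and 100% = DMSO alone without ATP.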 The settings on record: CHO-K1 parental, ATP-induced calcium, Fluo-8 fluorescence; at 3 µM; stronger effect = higher value. For orientation: Counterscreens check selectivity or assay interference.
In the case of `COc1ccc(-c2nc(SCC(=O)N3CCOCC3)n[nH]2)cc1`, the inhibition is -11.8% (inactive).

On to `COc1cc(C(=O)NCc2ccc3c(c2)cc(C)n3C)cc(OC)c1OC`, for which the inhibition is 19.1% (inactive). Regarding `CCNC(=O)c1cc2c(c(-c3cccc(-c4cncnc4)c3)n1)[C@H](CCO)N(C(C)=O)C2`, the inhibition is -11.6% (inactive). To `COc1ccc(C2(CNC(=O)Cc3ccc(OC)c(OC)c3)CCCC2)cc1` belongs 0.54% (inactive). For the compound `Cc1c(Cl)cccc1NC(=O)Nc1ccc(C(=O)N2CCCC2)cc1`, the inhibition was -18.4% (inactive). For `C[C@H](NC(=O)[C@@H]1CCCN1C(=O)[C@@H]1CCCN1C(=O)c1ccccc1)c1ccccc1` the value was -24.1% (inactive); for `CC(NC(=S)Nc1ccc(S(N)(=O)=O)cc1)c1ccc2c(c1)OCO2` (configuration not stated), 9.71% (inactive); for `O=C(c1ccc(S(=O)(=O)N2CCOCC2)cc1)N1CCN(c2ccccc2)CC1`, 24.7% (active).

As for `O=C(N[C@H]1C/C=C\C(c2ccc(F)cc2)N(Cc2ccccc2)C(=O)C1)OCC1c2ccccc2-c2ccccc21` (some centres not stated), the inhibition is -13% (inactive).

`COc1cc(-c2nnc(NC(=O)CS(=O)(=O)c3ccc(Cl)cc3)o2)cc(OC)c1OC`: the inhibition is 12.6% (inactive). Take `COc1ccc(OC)c(Nc2nc3ccccc3n3cnnc23)c1`: the inhibition is -12.2% (inactive). For `CC(=O)Nc1ccc(N2C(=O)CC(Sc3nccc(C)n3)C2=O)cc1` (configuration not stated), the inhibition is 23.8% (active). For `O=C(Nc1c(C(=O)N2CCCCC2)cnn1-c1ccccc1)c1ccco1` the value was -0.49% (inactive); for `CC(=O)c1cccc(NC(=O)[C@@H](NC(N)=O)C(C)C)c1`, -2.68% (inactive); for `Cc1ccccc1N(C(=O)Cc1cccs1)C(C(=O)NC1CCCCC1)c1cn(C)nc1C` (configuration not stated), -4.07% (inactive).

With `O=C(c1cc(COc2c(F)cccc2F)on1)N1CCSCC1`, the inhibition was -8.58% (inactive).

Consider `Cc1ccc(CNC(=O)CCNS(=O)(=O)c2cccc3nonc23)cc1`, for which the inhibition is -10.2% (inactive). `CN(Cc1ccccc1F)C(=O)C(Cc1ccccc1)NC(=O)c1ccccc1` (configuration not stated): the inhibition is 31.8% (active). To `NC(=O)c1ccc(NC(=O)COC(=O)C(Cc2ccccc2)NC(=O)c2ccccc2)cc1` (configuration not stated) belongs 18.1% (inactive); to `COc1ccc2cc(C(=O)NCC3CCCO3)[nH]c2c1` (configuration not stated), -13.7% (inactive); to `COc1ccc(NC(=O)/C(C#N)=C\c2cc(OC)c(OCc3ccc(C(=O)O)cc3)cc2Br)cc1`, 24.8% (active). For `CCC(=O)N1c2ccc(S(=O)(=O)NCc3ccco3)cc2CC1C` (configuration not stated) the value was -18.4% (inactive); for `COc1cc([N+](=O)[O-])ccc1NC(=O)COC(=O)CCOc1ccc(C)cc1`, -5.41% (inactive); for `CC1CCCN(CC(O)COc2ccc3c(c2)OCO3)C1` (configuration not stated), -7.13% (inactive).

For the compound `CN(c1ccccc1)S(=O)(=O)c1ccc(Cl)c(C(=O)OCC(N)=O)c1`, the inhibition is 4.64% (inactive). On to `COc1cc2ccc(C(C)=O)c(O)c2cc1OC`, for which the inhibition is -2.14% (inactive).

`COc1ccc(OC)c(S(=O)(=O)N2CCCC(C(=O)NCCc3ccccc3)C2)c1` (configuration not stated): the inhibition was -10.1% (inactive). Consider `CC(C)Oc1ccc(S(=O)(=O)N2CCOCC2)cc1NC(=O)C1CSC2(C)CCC(=O)N12` (configuration not stated), for which the inhibition was 0.94% (inactive).

Regarding `Cc1nn(-c2ccc(F)cc2)c(Cl)c1/C=C(/CCC(=O)O)c1nc2ccccc2s1`, the inhibition is -3.61% (inactive). For `CCCNC(=O)c1cc2c(c(-c3cccc(-c4ccc(C#N)cc4)c3)n1)[C@@H](CCO)N(C(=O)CC)C2` the value was 25.5% (active); for `CCOc1ccc(NC(=S)N2CCC(N(C)CC3CCCO3)CC2)cc1` (configuration not stated), -7.23% (inactive); for `Nc1ccc2nn(-c3ccc(Cl)cc3)nc2c1`, -10.4% (inactive). In the case of `Cc1cccn2c(=O)c3cc(C#N)c(=O)n(CCCN4CCOCC4)c3nc12`, the inhibition was 25.6% (active). For `COC(=O)C1=C(N)Oc2cc(C)oc(=O)c2C1c1cccnc1` (configuration not stated) the value was -3.67% (inactive).

For the compound `CCNC(=S)NCC`, the inhibition was -17.7% (inactive). Regarding `CC(C)C(=O)Nc1ccc2c3c(cccc13)CC2`, the inhibition was -5.37% (inactive).

As to `COc1ccc(CC(=O)NC2CCSc3ccccc32)cc1OC` (configuration not stated), the inhibition was -0.56% (inactive). As for `Cc1ccc(N(CCC(=O)O)S(=O)(=O)c2cccc(C(F)(F)F)c2)cc1`, the inhibition is 3.61% (inactive). Turning to `Cc1c(NC(=O)CSCc2ccccc2)cccc1C(=O)O`, the inhibition is -4.2% (inactive). For `CCc1ccccc1N(CC(=O)NCC1CCCO1)C(=O)CCC(=O)Nc1nccs1` (configuration not stated) the value was -0.55% (inactive); for `CC(C)C(NC(=O)c1c(F)cccc1F)C(=O)NNC(=O)c1ccccc1` (configuration not stated), -6.47% (inactive). Turning to `COc1cccc(CNC(=O)CCC2CCCN(C(=O)c3cc(C)[nH]n3)C2)c1` (configuration not stated), the inhibition is -15.8% (inactive).

As for `C/C(=N/OC(=O)c1cccc(C(F)(F)F)c1)c1cnccn1`, the inhibition was -1.12% (inactive).

In the case of `Cc1cccc(OCC(O)Cn2c(=N)n(CCN3CCOCC3)c3ccccc32)c1` (configuration not stated), the inhibition is -12.8% (inactive). In the case of `NC(=O)c1ncn([C@@H]2O[C@H](CN=C3NS(=O)(=O)c4ccccc43)[C@@H](O)[C@H]2O)n1`, the inhibition was -7.18% (inactive). To `Cn1nccc1C(=O)NC1CCCc2c1cnn2-c1ccccc1F` (configuration not stated) belongs 26.9% (active); to `O=Cc1c(NCCc2cccc(F)c2)c2ccccc2[nH]c1=O`, -10.6% (inactive); to `CCC(C)CN1CCC(CO)(Cc2ccccc2Cl)CC1` (configuration not stated), -1.43% (inactive). In the case of `Cc1ccc(Sc2cc(N3CCOCC3)nc(-c3ccccc3)n2)cc1`, the inhibition is -3.23% (inactive).

With `O=C(N/N=C/c1ccc(OCC2COCCO2)cc1)c1ccc(Br)cc1` (configuration not stated), the inhibition is -8.18% (inactive). For `CC(=O)c1ccc(NC(=O)C2CCCN2S(=O)(=O)c2cccs2)cc1` (configuration not stated) the value was 24% (active). Turning to `CCN(C(=O)COC(=O)c1c(NC(C)=O)sc(C)c1C)C1CCS(=O)(=O)C1` (configuration not stated), the inhibition is -7.84% (inactive).

Take `Cc1nc(CN(C)C(=O)CC2C(=O)NCCN2Cc2ccc(F)cc2)cs1` (configuration not stated): the inhibition is -6.22% (inactive). To `CCOc1ccc(C(=O)NCC(=O)N2CCN(c3ccc(C(F)(F)F)cn3)CC2)cc1` belongs 31.8% (active); to `Fc1ccccc1CNC(=S)Nc1ccc(Cl)cc1`, 7.2% (inactive); to `CCOC(=O)C1=CCC(c2ccc(F)cc2)N(S(=O)(=O)c2ccc(C)cc2)C1` (configuration not stated), 31.3% (active). For `O=C(Cc1ccc(Cl)cc1)NC(=S)Nc1ccccc1O`, the inhibition is 31.4% (active). Turning to `O=c1[nH]c(=O)n(Cc2ccco2)c2c1C(C(F)(F)F)(C(F)(F)F)N=C(c1ccco1)N2`, the inhibition is 30.1% (active). With `O=C(CN1CCN(S(=O)(=O)c2ccc3ccccc3c2)CC1)NC(=O)NC1CCCCC1`, the inhibition was -2.87% (inactive). For `O=C1c2ccccc2C(=O)N1CC1c2ccccc2CCN1S(=O)(=O)c1ccccc1` (configuration not stated), the inhibition is -4.18% (inactive).

`O=C(Nc1ccc2c(c1)OCCO2)C1c2ccccc2OCC(=O)N1Cc1ccccn1` (configuration not stated): the inhibition is -12.5% (inactive).

For the compound `Nc1ccccc1C(=O)NC1CCCCNC1=O` (configuration not stated), the inhibition was -4.31% (inactive).

On to `Oc1cc2c(cc1O)CN(C(=S)NCCc1ccc(Cl)cc1)CCC2`, for which the inhibition is 1.38% (inactive). To `CC(C)C1C(=O)N(Cc2cn(CCC3OCCO3)nn2)CCS(=O)(=O)N1Cc1ccc(-c2ccccc2C(F)(F)F)cc1` (configuration not stated) belongs -1.16% (inactive); to `OCCc1ccc(NCCc2ccco2)cc1`, 29.2% (active). For `O=C(C1CCN(S(=O)(=O)c2cccs2)CC1)N1CCCCCC1` the value was -13.2% (inactive); for `CC(=O)NCCc1ccc(S(=O)(=O)Nc2ccc(C)c(S(=O)(=O)N3CCOCC3)c2)cc1`, 11% (inactive); for `Cc1ccc(C(=O)N/C(=C\c2ccco2)C(=O)NC2CCS(=O)(=O)C2)cc1` (configuration not stated), -6.64% (inactive). Turning to `O=S(=O)(NC1CCCCC1N1CCC(O)CC1)c1ccc(Cl)cc1` (configuration not stated), the inhibition is -4.04% (inactive). To `CCCN(CC1COc2ccccc2O1)C(=S)Nc1ccc(C)cc1` (configuration not stated) belongs -5.53% (inactive); to `CC(C)N1CCc2c(sc(NC(=O)Cc3ccccc3)c2C#N)C1`, 24.7% (active); to `C=CCNC(=S)N1CCN(CCN=Cc2c(C)[nH]n(-c3ccc([N+](=O)[O-])cc3)c2=O)CC1`, 13.7% (inactive). To `O=C(Nc1ccccc1C(=O)NCC1CCCO1)c1ccccc1F` (configuration not stated) belongs -7.11% (inactive); to `COc1ccc(C(=O)NC2CCCc3c2cnn3-c2cccc(C)c2C)c(OC)n1` (configuration not stated), 19.6% (inactive). For `CC(C)n1cnc2c(NCc3ccccc3)cc(OCC3CCN(C)CC3)cc21` the value was -18.6% (inactive). In the case of `O=C(Cn1nc(C(F)(F)F)c2c1CCC2)NCc1ccc(F)cc1`, the inhibition is 25% (active). To `CCC(C)(C(=O)Nc1ccccc1C)N(C(=O)CNC(C)=O)c1ccc(C)cc1` (configuration not stated) belongs -1.48% (inactive). Regarding `CCN1C(=O)C(C(=O)NC(C)c2ccccc2)C2CC1(C)Oc1ccccc12` (configuration not stated), the inhibition was -9.9% (inactive). For `COc1ccc(C(=O)COC(=O)Cn2cnc3c2c(=O)n(C)c(=O)n3C)c(OC)c1` the value was -0.99% (inactive). To `COC(=O)c1nc(NC(=O)c2ccc(F)cc2)n[nH]1` belongs -11.8% (inactive); to `CCC(Cc1ccccc1)NC(=O)C1CCCCC1` (configuration not stated), 27.9% (active). Consider `Cc1onc(-c2c(F)cccc2Cl)c1C(=O)N(C)CC(=O)Nc1cccc(F)c1`, for which the inhibition is -0.6% (inactive). To `CC1(C)CC(=O)C(N=Nc2c(F)cccc2F)=C(O)C1` belongs -15.2% (inactive); to `Cc1ccc(C(=O)Nc2ccn(C)n2)cc1`, -13.4% (inactive); to `O=C(NCc1ccccc1)C1c2ccccc2OCC(=O)N1C1CC1` (configuration not stated), 0.77% (inactive). Turning to `CCOC(=O)C1=CC[C@@H](c2ccncc2)N(S(=O)(=O)c2ccc(C)cc2)C1`, the inhibition was 25.1% (active).

`O=C(NCCCc1ccccc1)c1cc(COc2c(F)cccc2F)on1`: the inhibition was -16.9% (inactive). Take `CCOc1ccc2[nH]c(=O)c(CN(CCCO)C(C)=O)cc2c1`: the inhibition was 7.13% (inactive).

Consider `Cc1ccc(Nc2nc(CSc3nnnn3-c3ccccc3)cc(=O)[nH]2)cc1`, for which the inhibition is 2% (inactive). To `COc1ccccc1C(=O)NC(CCSC)C(=O)N1CCN(C/C=C/c2ccccc2)CC1` (configuration not stated) belongs -0.28% (inactive). On to `Cc1cc(S(=O)(=O)NCC(C)C)ccc1OCC(=O)NC1CC1`, for which the inhibition is 7.62% (inactive). With `Cc1cc(C)n2c(Nc3c(C)cccc3C)c(CCc3ccccc3)nc2n1`, the inhibition was 2.51% (inactive).
